Compound activity as filed in PubChem BioAssay.
Shown are actives, neighbours in structure and some others; about 9.3% of the full set was active somewhere.
FMDV inh = High Throughput Screening for Foot and Mouth Disease Virus Antivirals | FMDV antiviral cell-based qHTS | AID 1159524, 2015 | 410,000 tested, 1.2% active | Potency, µM (highest dose often 57.9 µM), for the others: at the highest dose activity change, negative = inhibition, usual class: inhibitors; calls by dose curve; tested in HEK293T cells; further: read-out not given here; potency means the concentration at half of the fitted maximal effect; nearly all actives have a fitted effect of over 45% in size
Vaccinia Venus = qHTS for Stage-Specific Inhibitors of Vaccinia Orthopoxvirus: Venus Reporter Primary qHTS; Potency, µM (highest dose often 36.5 µM), for inactives: at the highest dose activity change, negative = inhibition, usual class: inhibitors; Vaccinia virus Venus reporter expression, fluorescence; 330,000 tested, 0.46% active; calls by dose curve; tested in A549 cells; further: potency means the concentration at half of the fitted maximal effect; nearly all actives have a fitted effect of over 30% in size
HCMV antiviral = qHTS Assay for inhibitors of the human cytomegalovirus (HCMV); HFF cells, HCMV-luciferase reporter, 72 h; active compounds read low; activity change, negative = inhibition, % at 57.5 µM; 410,000 tested, 4.5% active; in the data active means activity change below about -60%; inconclusive means no clear call, values can overlap the other calls; inactive means above about -39%
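Two compound doses tested in HFFs infected with HCMV-luciferase, MOI 1 PFU/cell, 72 h at 37C. Lysate luminescence read with OneGlo; data normalized against buffer-only and 10uM Salinomycin inhibitor controls.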
Sm TGR inh = qHTS Assay for the Inhibitors of Schistosoma Mansoni Peroxiredoxins; purified TGR, DTNB reduction, TNB absorbance 405 nm; Potency, µM (titrated, usually from 114 µM), inactives show at the top dose activity change, negative = inhibition, most hits filed as inhibitors; 360,000 tested, 3% active; AID 485364, 2010; further: potency means the concentration at half of the fitted maximal effect; nearly all actives have a fitted effect of over 60% in size
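Kinetic colorimetric format: TGR-catalysed, NADPH-driven DTNB reduction monitored via TNB absorbance. Enzyme dispensed at 20 nM; compound exposure 15 min at room temperature before reaction start.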
VACV mCherry inh = qHTS for Stage-Specific Inhibitors of Vaccinia Orthopoxvirus: mCherry Reporter Primary qHTS | AID 720579, 2013 | Vaccinia virus mCherry reporter infection, fluorescence | Potency, µM (doses to about 36.5 µM), for the others: top-dose activity change, negative = inhibition, usual class: inhibitors | 310,000 tested, 0.63% active; calls by dose curve; tested in A549 cells; further: potency means the concentration at half of the fitted maximal effect; nearly all actives have a fitted effect of over 35% in size
HCV inhibitor = qHTS Assay for Inhibitors of Hepatitis C Virus (HCV); Huh7.5.1 HCVcc-Cre infection, luciferase reporter, 44 h; Potency, µM (series often up to 41.8 µM), without a hit: top-dose activity change, negative = inhibition, hits mostly inhibitors; 340,000 tested, 3.4% active; AID 651820, 2012; further: potency means the concentration at half of the fitted maximal effect
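1,000 cells/well; 4 h culture; + compound; + HCVcc-Cre (~0.5 moi); 44 h; luciferase substrate, RT 15 min; read 15 sec.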
* hit, by the source's call; i = inactive; u = inconclusive; x = no result given; + = active, no number; ! = not confirmed by another sample; [ ] = remark or other dose. Unless noted, the call rests on the fitted dose curve; in most records, active means well fitted curve in the direction sought with a large enough effect; inconclusive means small, poorly fitted or top-dose-only effect, or another doubt; inactive means no such curve, though single readings can be large; an effect the other way counts as inactive or inconclusive. On the % scale 0 is the no-effect control and ±100 the full control effect.

SMILES	FMDV inh	Vaccinia Venus	HCMV antiviral	Sm TGR inh	VACV mCherry inh	HCV inhibitor
CCC(C)N1C(=O)/C(=C\c2cnc(N(C)C)nc2)C(=O)NC1=S (stereo unspecified)	22µM*	12%	-39	10µM*	7%	15%
NC(=S)c1ccc(OCCCc2ccccc2)cc1	42%	-9%	2	x	-6%	x
CCCCNC(=S)N1CCN(c2nc3ccccc3s2)CC1	-22%	x	-15	-3%	x	u
CCc1n[nH]c(=S)n1/N=C/c1ccc(N(CC)CC)cc1	22%	-9%	u	1%	-18%	-21%
O=C(CN1C(=O)CSc2ccc(C(F)(F)F)cc21)Nc1ccccc1	-17%	-9%	33	12%	-10%	3%
Cc1ccc(NC(=O)/C=C/c2ccco2)nc1	0%	u	-63*	-17%	u	6%
CCc1ccc(CNC(=O)C2CCCN(c3nn4cc(-c5ccc(F)cc5)nc4s3)C2)cc1 (stereo unspecified)	u	-18%	+	7%	i	x
O=C1CC(c2ccccc2)C(C(=O)O)N1 (stereo unspecified)	-23%	6%	32	2%	13%	6%
Cc1cc(N)n2nc(C(F)(F)F)nc2n1	-1%	-8%	-92*	-10%	-11%	11%
O=C(O)c1ccc(CSCc2ccco2)cc1	-13%	-9%	-18	-1%	-15%[1.46 µM]	11%
COCCN(Cc1ccccc1)C(=O)c1cccc(S(=O)(=O)N2CCCc3ccccc32)c1	6%	x	u	-2%	x	10µM*
CCOc1ccc(N(CC(=O)NC2CCCC2)S(=O)(=O)c2ccccc2)cc1	-7%	-8%	-64*	-2%	-15%	-11%
Cc1ccc(S(=O)(=O)c2nc(-c3ccc(F)cc3)oc2SCC(=O)NC2CCCCC2)cc1	0%	1%	19	-3%	-8%	x
CCn1c(C(=O)NCc2ccccc2C)cc2oc3ccccc3c21	-6%	17%	-82*	-5%	u	x
O=C1/C(=C/c2ccncc2)SC(=S)N1N1CCOCC1	-2%	-6%	19	0.89µM*	-15%	6%
CCn1c(SCC(=O)N2CCCc3ccccc32)nc2ccccc2c1=O	u	-25%	u	7%	u	5µM*
CC(C)(C)OC(=O)NCC(=O)Oc1cc2oc(=O)cc(-c3ccccc3)c2cc1Cl	-20%	0%	-76*	u	-9%	26%
CC1(C)CC(NNCCC#N)=CC(=[N+]2CCCC2)C1	2%	10%	u	-22%	-2%	1%
Cc1cc(C)c2c(N)c(C(=O)Nc3ccc(C)c(C)c3)sc2n1	24%	x	189	0%	x	-30%
CC(=O)c1cccc(NC(=O)C(C)OC(=O)CCC2CCCCC2)c1 (stereo unspecified)	-21%	-3%	16	5%	-17%	31%
Cc1nc(NC(=O)/C=C/c2ccc(Cl)cc2Cl)sc1C(=O)N(C)C	-4%	-6%	-61*	4%	i	8%
CCc1nnc(NC(=O)C2CC(=O)N(CCc3ccccc3)C2)s1 (stereo unspecified)	13%	x	114	-13%	x	-28%
O=C(Nc1c(F)cc(F)cc1F)c1cccn(Cc2ccccc2)c1=O	-12%	-7%	-36	u	-14%	-22%
Cc1ccc(CNC(=O)c2ccc(N3CCC4(CC3)CC(c3ccccc3)=NO4)c(NC(=O)c3ccc(Cl)c([N+](=O)[O-])c3)c2)cc1	-4%	1%	7	-1%	i	11µM*
COc1ccc(-c2nc3c(c(SCC(=O)Nc4cccc(O)c4)n2)Cc2c(CO)cnc(C)c2O3)cc1	-17%	-9%	-63*!	-24%	-5%	u
SMILES	FMDV inh	Vaccinia Venus	HCMV antiviral	Sm TGR inh	VACV mCherry inh	HCV inhibitor
Cc1ccc(-c2csc(NC(=O)c3cc([N+](=O)[O-])ccc3N3CCOCC3)n2)cc1	20%	x	-1	x	x	-13%
CC1=CC(C)(C)Nc2ccc(OC(=O)CN3C(=O)c4ccccc4C3=O)cc21	u	65%	-100*	-19%	-12%	25µM*
Cn1cc(CNC(=O)C2CCC(=O)N(Cc3ccc(Cl)cc3)C2)cn1 (stereo unspecified)	-16%	x	-24	9%	x	1%
CCCNS(=O)(=O)c1cccn1-c1ncc(C(F)(F)F)cc1Cl	12%	-13%	7	-1%	-15%	7%
CSc1ccc(CCNC(=O)c2ccc(CS(=O)Cc3ccccc3Cl)o2)cc1 (stereo unspecified)	u	x	u	-20%	x	u
C=CCOc1c2ccc(C(=O)NC3CCCc4ccccc43)cc2nn1C (stereo unspecified)	-2%	-17%	-22	4%	i	u
CCNC(=O)/C(=C/c1ccco1)NC(=O)/C=C/c1ccccc1	2%	-7%	-7	40µM*	-13%	0%
O=C1NC(=O)N(c2ccccc2)C(=O)/C1=C/C=C/c1ccco1	u	x	-100*	10µM*	x	u
O=c1c2ccccc2nc(/C=C/c2c[nH]c3ccccc23)n1CCO	0%	-25%	-12	2%	u	u
Cc1occc1C(=O)NCCCCNC(=O)c1ccoc1C	-17%	x	-98*	-15%	x	-1%
CS(=O)(=O)N(CC(=O)Nc1cccc([N+](=O)[O-])c1)c1ccccc1	10%	-10%	-5	x	i	-6%
CC(C)Oc1ccccc1NC(=O)CSc1nc2ccccc2c(=O)n1C	u	x	u	2%	x	u
CC1CCCN(c2nc(-c3cccnc3)nc3scc(-c4ccccc4)c23)C1 (stereo unspecified)	-10%	-14%	-33	-5%	-9%	u
OC(CN1C2=NCCN2c2ccccc21)c1ccc2c(c1)OCO2 (stereo unspecified)	12%	11µM*	8	-15%	-26%[1.46 µM]	u
CCn1c2ccccc2c2cc(NC(=O)CSc3nnc(-c4cccc(OC)c4)n3N)ccc21	-27%	x	-32	-13%	x	8.9µM*
COc1ccccc1N(CC(=O)NCCSCc1ccc(C)cc1)S(=O)(=O)c1ccccc1	u	x	-15	-1%	x	13µM*
COc1ccc(C(=O)c2ccc(OC)c(OC)c2OC)cc1	4%	-26%	-14	x	-6%	u
CC(C)n1c(SCC(=O)Nc2ccc3c(c2)OCO3)nc2c1c(=O)n(C)c(=O)n2C	-22%	-7%	-36	-2%	i	u
O=C(Cc1ccccc1)Nc1ccc(NC(=O)c2ccco2)cc1Cl	13%	-8%	-17	-3%	-4%	-9%
CCOC(=O)CN1C(C(=O)c2ccccc2)=C(OC(=O)c2ccccc2)c2ccccc2S1(=O)=O	-24%	-20%	7	-3%	-20%	x
